# Compounds with a hit are over-represented: about 7.7% of the library has one in this group of screens.
# Giardia FBPA inh = blocks Giardia fructose-bisphosphate aldolase activity. actives 0.71% (n = 290,000). A8B2U2. Potency, µM (highest dose often 59.6 µM), for inactives: top-dose activity, negative = inhibition, most hits filed as inhibitors. purified Giardia FBPA; further: potency means the concentration at half of the fitted maximal effect; nearly all actives have a fitted effect of over 55% in size
# Target sequence (A8B2U2 whole entry, looked up): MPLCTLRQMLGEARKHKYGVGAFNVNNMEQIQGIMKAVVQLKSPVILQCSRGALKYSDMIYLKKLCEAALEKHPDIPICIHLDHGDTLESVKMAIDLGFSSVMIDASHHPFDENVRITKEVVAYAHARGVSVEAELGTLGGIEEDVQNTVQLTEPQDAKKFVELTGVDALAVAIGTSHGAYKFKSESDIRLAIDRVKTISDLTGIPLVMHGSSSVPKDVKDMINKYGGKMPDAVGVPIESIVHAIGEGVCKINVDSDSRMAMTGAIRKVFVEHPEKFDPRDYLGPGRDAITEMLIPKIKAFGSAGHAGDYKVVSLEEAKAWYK
#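 40 nM FBPA preincubated 10 min at RT with compound (up to 57.5 uM final), then substrate plus GAPDH/TPI/NAD/arsenate coupling and diaphorase/resazurin added. Fluorescence read after 20 min at RT, 525/598 nm.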
# TbPYK inhibitor = blocks Trypanosoma brucei pyruvate kinase; AID 624173; TbPYK enzyme, Kinase-Glo Plus ATP luminescence, 45 min; Q57TT1; Potency, µM (highest dose often 76.8 µM), without a hit: top-dose activity, negative = inhibition, most hits filed as inhibitors; actives 0.12% (n = 410,000); further: potency means the concentration at half of the fitted maximal effect; nearly all actives have a fitted effect of over 50% in size
#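 Screened from lowest to highest concentration, compounds were pinned into TbPYK/substrate mixtures, and ADP (130 uM final) was added. Plates sat at room temperature for 45 min prior to Kinase-Glo Plus detection by luminescence.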
# HCMV antiviral = human cytomegalovirus inhibition | activity change, negative = inhibition, % at 57.5 µM | actives 4.5% (n = 410,000) | HFF cells, HCMV-luciferase reporter, 72 h; active compounds read low | AID 1259415; in the data active means activity change below about -60%; inconclusive means no clear call, values can overlap the other calls; inactive means above about -39%
#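 Screen run at 2 compound doses on HFFs infected with reporter HCMV, MOI 1 PFU/cell. Luciferase activity from cell lysates at 72 h post infection gave inhibition relative to buffer-only and Salinomycin wells.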
# FMDV antiviral = antivirals against foot and mouth disease virus; FMDV antiviral cell-based qHTS; Potency, µM (highest dose often 57.9 µM), without a hit: at the highest dose activity change, negative = inhibition, usual class: inhibitors; actives 1.2% (n = 410,000); calls by dose curve; tested in HEK293T cells; further: read-out not given here; potency means the concentration at half of the fitted maximal effect; nearly all actives have a fitted effect of over 45% in size
# Sm TGR block = blocks Schistosoma mansoni thioredoxin glutathione reductase. Q962Y6. purified TGR, DTNB reduction, TNB absorbance 405 nm. Potency, µM (highest dose often 114 µM), inactives show top-dose activity change, negative = inhibition, most hits filed as inhibitors. actives 3% (n = 360,000). AID 485364; further: potency means the concentration at half of the fitted maximal effect; nearly all actives have a fitted effect of over 60% in size
#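 Kinetic colorimetric format: TGR-catalysed, NADPH-driven DTNB reduction monitored via TNB absorbance. Enzyme dispensed at 20 nM; compound exposure 15 min at room temperature before reaction start.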
# RE007 growth inh = less growth of the S. pombe RE007 Vpr strain; S. pombe RE007 Vpr strain, BacTiter-Glo ATP luminescence, 24 h; Potency, µM (titrated, usually from 92.2 µM), without a hit: at the top dose activity change, negative = less growth, usual class: inhibitors; actives 0.21% (n = 360,000); active means well fitted falling curve with a large enough effect; inconclusive means small, poorly fitted or top-dose-only effect; inactive means no such curve, though single readings can be large or run the other way; further: potency means the concentration at half of the fitted maximal effect; nearly all actives have a fitted effect of over 50% in size
#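 Fission yeast strain RE007, carrying one chromosomally integrated HIV-1 vpr copy, was seeded at OD 0.01 in PMG+AL medium with 23 nL pinned compound. After 24 h at 30 °C and 99% humidity, viability was read by BacTiter-Glo luminescence.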
# Active calls of the source: *; ? = inconclusive; · = no result given; [ ] = another dose, or the depositor's remark. Unless noted, the call rests on the fitted dose curve; in most records, active means well fitted curve in the direction sought with a large enough effect; inconclusive means small, poorly fitted or top-dose-only effect, or another doubt; inactive means no such curve, though single readings can be large; an effect the other way counts as inactive or inconclusive. On the % scale 0 is the no-effect control and ±100 the full control effect.
SMILES,Giardia FBPA inh,TbPYK inhibitor,HCMV antiviral,FMDV antiviral,Sm TGR block,RE007 growth inh
Cc1ccc(S(=O)c2ccc(NC(=O)C3CC3)cc2C#N)cc1 (centres undefined),9.6%,-19.0%,-65.7*,?,0.4%,-1.4%
CCCC1=Nc2cc(C(=O)NCCCOCC)ccc2Sc2ccccc21,6.8%,2.7%,-81.7*,-13.9%,2.2%,-14.9%
Cn1c(=O)n2n(c1=O)[C@H]1[C@H](O)[C@H]3O[C@@H]3/C(=N/OCc3ccccc3)[C@@H]1CC2,3.1%[12.9 µM],·,·,·,·,·
CC(=O)Nc1cccc(NC(=S)Nc2cccc(Cl)c2C)c1,-0.7%,-13.9%,40.8,20.0%,?,8.4%
COc1cc2c(=O)c(C(=O)c3ccc(C)c(C)c3)cn(Cc3ccc(F)cc3)c2cc1OC,·,-2.1%,-0.7,?,6.7%,·
CCn1c(COc2ccc(C)cc2)nnc1SCc1nc2ccccc2[nH]1,5.8%,?,-64.9*,?,7.8%,11.8%
CCCCOc1ccccc1C1NC(=O)NC(C)=C1C(=O)OCc1ccco1 (centres undefined),1.7%,-11.2%,-31.5,·,44.7µM*,0.8%
CS(=O)(=O)c1ccc(C(=O)OCc2nnc(-c3ccc(Cl)cc3)o2)cc1[N+](=O)[O-],2.0%,1.2%,·,?,2.51µM*,-4.3%
CC1CCN(C(=O)CCN2C(=O)/C(=C/c3cccs3)SC2=S)CC1,2.9%,7.0%,6.2,-11.3%,4.1%,-8.3%
COc1ccc(N/C=C/C(=O)c2ccc(OC)c(OC)c2)cc1,-14.0%,-6.3%,?,49.0%,0.0%,?
COc1ccc(C2=NN(C(N)=S)C(c3ccco3)C2)cc1 (centres undefined),-14.4%,-7.1%,-8.2,19.5%,8.91µM*,23.6%
CC1=C(C(=O)OCc2ccc3c(c2)OCO3)C(c2ccc(Cl)cc2)NC(=O)N1 (centres undefined),0.1%,2.6%,-85.7*,·,-0.7%,-6.6%
CCCNC(=O)Cn1c(=O)/c(=C/c2ccc(-c3ccc([N+](=O)[O-])cc3)o2)s/c1=C\C(=O)C(C)(C)C,·,-3.8%,-95.7*,-1.0%,·,-12.3%
C=CCN(C(C(=O)OC)C(C)C)S(=O)(=O)CCl (centres undefined),-4.9%,·,·,·,·,·
CC1(C)Oc2cc3oc(-c4cc(O)cc(O)c4)cc3cc2CC1O (centres undefined),·,-5.7%,-29.6,11.2µM*,·,-5.8%
C[C@H](CO)N1C[C@H](C)[C@H](CN(C)S(C)(=O)=O)OCc2ccccc2-c2c(n(C)c3ccccc23)C1=O,·,5.3%,9.9,71.0%,·,-15.8%
Cc1cc(Cl)ccc1NC(=O)CCn1nc(C)c2c(C)n(-c3ccccc3)nc2c1=O,·,-1.9%,5.4,13.0%,-10.7%,·
O=C(Nc1ccccn1)c1ccc(S(=O)(=O)N2CCCC2)cc1,·,7.2%,16.8,35.6%,-26.6%,12.4%
Cc1ccc(NC(=O)CN2C(=O)N/C(=C\c3ccco3)C2=O)cc1,·,-24.7%,11.1,-14.3%,·,·
COc1ccc(NC(=O)N(C)C[C@H]2OCc3cn(nn3)CCCC(=O)N([C@H](C)CO)C[C@@H]2C)cc1,·,·,-10.4,·,·,·
O=C(c1ccc(F)cc1)N1CCC(c2nc(-c3ccc(S(=O)(=O)N4CCCC4)cc3)no2)CC1,·,-11.2%,-11.1,?,5.7%,·
COc1ccc(OC)c(NC(=O)NNS(=O)(=O)c2ccc(C)cc2C)c1,·,1.9%,-62.0*,-10.8%,2.2%,3.9%
O=C1/C(=C\c2ccco2)SC(=S)N1C1CCCCC1,-6.0%,·,·,·,39.8µM*,·
CC(=O)C1=C(C)N(Cc2ccccc2)C(=O)N[C@H]1CCc1ccccc1,1.6%,1.4%,-92.7*,?,-22.9%,-9.5%
Cc1ccc2c(c1)c1c(n2CC(O)CNC2CCCCC2)CCCC1 (centres undefined),-14.3%,-3.0%,-104.5*,-26.5%,2.8%,-4.0%
SMILES,Giardia FBPA inh,TbPYK inhibitor,HCMV antiviral,FMDV antiviral,Sm TGR block,RE007 growth inh
CCOC(=O)c1cc2c(C)n(-c3ccc(OCC)cc3)c(C)c2ccc1=O,-16.9%,0.7%,?,39.8µM*,?,20.1%
Cn1nc(CC(=O)NC2CCCCC2)c2ccccc2c1=O,-1.2%,0.0%,1.6,-28.5%,4.8%,9.6%
CCCn1c(SCC(=O)NC2CCCC2)nnc1-c1cccnc1,12.7%,-22.8%,-28.3,10.2%,-2.8%,-14.8%
O=C(Oc1c(CN2CCOCC2)cc(Cl)c2cccnc12)c1ccccc1Cl,?,0.7%,-98.0*,-19.2%,-1.7%,?
O=C(CCC1N=C2c3ccccc3N=C(SCc3cccc(F)c3)N2C1=O)NC1CCCCC1 (centres undefined),·,1.5%,13.1,-5.7%,-14.2%,·
N#CC(Br)Br,·,-1.2%,3.7,-29.3%,50.1µM*,-10.3%
COc1cc(O)c(C(=O)O)c(-c2cc(O)c(O)cc2C)c1,15.5%,10µM*,-6.0,-17.4%,0.159µM*,-3.0%
O=C1N=c2ccccc2=C1c1c(O)n(-c2cccc(F)c2)[nH]c1=O,?,?,-12.3,?,22.4µM*,4.6%
Cc1cnc(SCc2ccccn2)nc1C1CCCN(C(=O)c2ccc3c(c2)OCO3)C1 (centres undefined),·,·,·,-19.0%,·,·
Cc1ccc(NC(=S)Nc2ccc(OC(F)F)c(Cl)c2)cc1Cl,-8.5%,0.3%,-88.7*,-16.9%,20.3%,·
CCCCC(=O)OC1=C(C(=O)c2ccccc2)N(C)S(=O)(=O)c2ccccc21,·,0.1%,11.2,-26.8%,-28.1%,·
COCCCNC(=O)c1cc(-c2cccnc2)nc2ccccc12,0.0%,1.1%,19.0,-0.9%,-0.9%,4.5%
Cc1cc(=O)[nH]c(SCC(=O)O)c1C#N,-0.5%,0.4%,-3.3,-9.6%,0.0%,20.3%
Cc1ccc(C(=O)N2CCN(CCc3ccncc3)CC2)cc1,·,-3.0%,5.1,8.7%,-28.2%,·
COc1ccccc1C(CC(=O)Nc1nccs1)c1ccco1 (centres undefined),-1.3%,-8.3%,20.9,-20.6%,50.1µM*,-5.0%
CCOC(=O)c1c(N)c2cc([N+](=O)[O-])ccc2n1C,0.0%,-1.5%,-16.3,4.6%,0.1%,-5.2%
C[C@@H]1CN([C@H](C)CO)C(=O)c2c(c3ccccc3n2C)-c2ccccc2CO[C@@H]1CN(C)S(=O)(=O)c1cccs1,·,2.6%,-80.8*,-24.2%,·,0.3%
CCNC(=O)COc1ccc(/C=C2\COc3ccccc3C2=O)cc1OC,3.5%,-1.3%,73.2,28.2µM*,39.8µM*,-0.8%
CC(C)NC[C@H](O)COc1cccc2[nH]ccc12,1.8%,-13.7%,-80.8*,-8.4%,2.8%,-2.4%[18.4 µM]
Cc1ccc(NC(=S)Nc2ccc(Cl)c(Cl)c2)c(OC(F)F)c1,-11.1%,19.7%,-74.6*,?,-0.8%,-23.5%
C=CCN1C(C(=O)c2ccccc2)=C(OC(=O)COc2ccccc2)c2ccccc2S1(=O)=O,-4.5%,-8.7%,-35.2,-17.3%,11.2µM*,?

# From PubChem BioAssay
